# TGFb inhibitor = TGF-b pathway inhibition; HepG2 CAGA-GFP TGF-b/SMAD3 reporter, GFP fluorescence, 18 h; TGF-beta stimulated, 500 pg/mL final; Potency, µM (doses to about 46.1 µM), without a hit: at the top dose activity, negative = inhibition, most hits filed as inhibitors; actives 1.2% (n = 410,000); AID 588855; note: % is set by controls: 0 for no effect and ±100 for the full control effect; nearly all actives have a fitted effect of over 65% in size
#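 Cell-based qHTS in HEPG2 carrying a CAGA-GFP Smad reporter; compounds added before 500 pg/mL final TGF-beta, 18 h incubation at 37 degrees C, GFP fluorescence quantified per cell by imaging cytometry.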
# S2 tox = reduces viability in counter-screen for ATXN expression inhibitors | S2 cells (HEK-293 line with an ATXN2-luciferase reporter) viability, CellTiter-Fluor protease fluorescence, 24 h | Potency, µM (highest dose often 56.7 µM), hits mostly cytotoxic | actives 0.49% (n = 400,000) | AID 651635; note: nearly all actives have a fitted effect of over 40% in size
# HttQ103 aggreg = mutant huntingtin aggregation inhibition | Potency, µM (titrated, usually from 46.1 µM), without a hit: at the top dose activity change, negative = inhibition, most hits filed as inhibitors | AID 1688 | PC12 HttQ103-GFP aggregates, Acumen cytometry, 40 h | actives 1.1% (n = 220,000); note: % is set by controls: 0 for no effect and ±100 for the full control effect; nearly all actives have a fitted effect of over 60% in size
#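 Aggregates are detected as GFP objects 1–25 µm with signal 6 STDEV over background in lysates of induced PC12 cells. These carry Huntingtin exon 1 with 103 glutamines fused to GFP under an ecdysone promoter; compounds titrated.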
# HepG2 tox = HepG2 cytotoxicity, counter-screen for TGF-b inhibitors; actives 0.76% (n = 410,000); AID 588856; HepG2 CAGA-GFP viability, ATP luminescence, 18 h; Potency, µM (doses to about 46.1 µM), inactives show at the top dose activity change, negative = cytotoxicity, actives largely listed as cytotoxic
#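 CellTiter-Glo luminescence gave cytotoxicity after 18 hours at 37 degrees C. The cells were HepG2 CAGA-GFP in 1% FBS DMEM, stimulated with 500 pg/mL TGF-beta after compound addition. %Activity was normalised to no-cell wells (complete cell-killing) and DMSO (no toxicity), and curves were fitted and classified.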
# HTT ATP protect = cytoprotection in Huntington HTT-Q103 PC12 cell model. PC12 HTT-Q103 induced, cytoprotection, ATP luminescence, 40 h. Potency, µM (top dose mostly 56.4 µM), for inactives: cytoprotection (ATP increase), actives largely listed as activators. actives 0.14% (n = 230,000). AID 1471; note: % of control where 0% means no effect; nearly all actives have a fitted effect of over 45% in size
#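 Quantitative HTS on tebufenozide-induced (100 nM) PC12 cells expressing HTTQ103 exon 1–GFP; compounds tested as a concentration series; survival measured via cellular ATP.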
# ATXN2 expr inh = reduces ATXN2 reporter expression in HEK-293 cells; actives 0.72% (n = 360,000); Potency, µM (series often up to 57 µM), without a hit: at the top dose activity change, negative = inhibition, actives largely listed as inhibitors; HEK-293 ATXN2-luciferase reporter, luminescence, 24 h; note: % is set by controls: 0 for no effect and ±100 for the full control effect; nearly all actives have a fitted effect of over 55% in size
#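 qHTS (up to 57 uM final) was run with 24 h compound exposure of reporter cells at 37 °C. Each well was multiplexed: SteadyGlo luminescence measured ATXN2-luciferase expression after a fluorogenic Gly-Phe-AFC viability readout (25 uM final).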
# * marks the source's active call; other numbers are inactive results; i = inactive; u = inconclusive; x = no result given; ! = repeats disagree; [ ] = dose if it differs, or a comment. Only some compounds are listed: those with a hit (about 2.8% of all), similar ones and a draw of the others. Calls come from the whole dose curve; as a rule, active = well fitted curve in the direction sought with a large enough effect; inconclusive = small, poorly fitted or top-dose-only effect, or another doubt; inactive = no such curve, though single readings can be large; an effect the other way counts as inactive or inconclusive. Potency is the fitted concentration of half-maximal effect.
SMILES,TGFb inhibitor,S2 tox,HttQ103 aggreg,HepG2 tox,HTT ATP protect,ATXN2 expr inh
O=C(/C=C/c1ccccc1)c1ccc(NC2=NCCCS2)cc1,u,i,6%,-66%,x,57%
Cc1ccccc1Nc1cc(C(=O)NCCCN2CCN(c3cccc(Cl)c3)CC2)c2ccccc2n1,22µM*,u,x,-59%,x,u
Cc1cccc(Nc2nc(N)nc(CCl)n2)c1C,14µM*,u,u,-54%,-52%[10 µM],1µM*
CCc1cccc2c(C(O)c3c[nH]c4ccccc34)c[nH]c12 (stereo not drawn),u,x,x,-80%,x,x
COc1cccc(C2CC(=O)Nc3cc4c(cc32)CCC4)c1 (stereo not drawn),-25%,u,2%,-18%,-47%[10 µM],x
CCOc1cc(/C=C2\CN(C)C/C(=C\c3ccc(O)c(OCC)c3)C2=O)ccc1O,u,x,x,-55%,x,3.2µM*
C#CCN(C[C@@H]1[C@@H](OC(=O)NCc2ccco2)[C@@H](OC(=O)NCc2ccco2)Cn2c(=O)n(CCCCCC)c(=O)n21)S(=O)(=O)c1ccc(C)cc1,u,i,x,-11%,x,-21%
CCN(CC)c1ccc(N=Cc2c(C)[nH]c3ccccc23)cc1,11µM*,i,11µM*,2.8µM*,x,-1%
O=C(Cc1cccc2ccccc12)Nc1ccc(O)cc1C(=O)O,-9%,i,x,17%,x,-2%
O=C(CCNC(=O)Cn1cnc2ccccc2c1=O)NCC1COc2ccccc2O1 (stereo not drawn),0%,i,-14%,13µM*,11%,-3%
O=C(CCl)N(CCc1ccccc1)CCc1ccccc1,u,u,x,18µM*,x,u
O=C(/C=C/c1cccc(F)c1)c1ccc(N2CCOCC2)cc1,13µM*,i,19%[9.22 µM],-123%,-11%[10 µM],0%
Cc1cc(C)cc(NS(=O)(=O)c2ccc3c(c2)c(=O)n(C)c(=O)n3C)c1,-18%,i,8.9µM*,-46%,4%,u
CC(=O)C(C(C)=O)c1c(Cl)c(O)c(O)c2c(C(=O)c3ccccc3)coc12,u,u,u,-39%,-22%,25µM*
CN(CC(=O)Nc1ccccc1)CC(=O)Nc1ccccc1Cl,2%,i,x,3%,x,43%
CC(=O)Oc1ccc2cc(-c3nc4c(s3)CCc3ccccc3-4)c(=O)oc2c1,169%,x,x,-2%,x,x
Cc1cc(-c2ncc(CC(=O)Nc3ccc(-c4cnccn4)cn3)cc2C)ccn1,x,x,x,x,x,-18%
CCC[C@@H](CNC)NC[C@H](Cc1ccccc1)NCCCCc1ccccc1,u,x,x,-123%,x,25µM*
CN(C)CCNC(=O)c1cccc2ccc(-c3ccc(-c4ccccc4)cc3)nc12,-15%,27µM*,x,-92%,x,-14%
Cc1ccc(S/C(=N/S(=O)(=O)c2ccc(Cl)cc2)c2ccccc2)cc1,6%,x,x,-22%,x,x
C=CCn1c(SCC(C)=O)nc2scc(-c3ccc(C)o3)c2c1=O,2%,i,x,-7%,x,83%
COc1ccc(/C=C/C(=O)Nc2ccc(C)c(S(=O)(=O)N3CCOCC3)c2)cc1,-14%,u,x,-11%,x,22µM*
O=C(CCNc1ccc(F)cc1)c1cccc([N+](=O)[O-])c1,u,i,-14%,-40%,5%[10 µM],-23%
S=C(NCCC(c1ccccc1)c1ccccc1)Nc1ccccc1Cl,u,i,20µM*,-48%,-53%,-6%
O=C(CN1C(=O)c2cccc3cccc1c23)NCc1ccc2c(c1)OCO2,-16%,i,-13%,-21%,-11%[0.074 µM],1%
O=C(Nc1ccn(CCCNC2CCN(Cc3ccccc3)CC2)c(=O)n1)OCc1ccccc1,-1%,u,x,6.3µM*,x,u
O=C1c2[nH]nc(-c3ccccc3O)c2C(c2cccc(Cl)c2)N1Cc1ccco1 (stereo not drawn),u,u,3%,11µM*,5%[0.074 µM],-11%
CCOC(=O)c1ccc(N2C(=O)c3n[nH]c(-c4cccs4)c3C2c2cccc(OC)c2)cc1 (stereo not drawn),1.8µM*,u,x,-51%,x,u

# Compound activity from PubChem BioAssay.
